Screening data (PubChem BioAssay)
HEK293 cAMP cs: parental HEK293 cAMP activation (counter-screen); parental HEK293 CNG cAMP sensor, membrane potential fluorescence; Potency, µM (top dose mostly 57.1 µM), without a hit: top-dose activation, hits mostly activators; hit rate 2.5% among 73,000; further: % of control where 0% means no effect; nearly all actives have a fitted effect of over 55% in size
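Counterscreen for endogenous-receptor signalling: CNG-channel HEK 293 cells report cAMP rise by membrane depolarization. After 60 min dye equilibration with 100 uM RO 20-1724, compounds incubated 30 min before bottom-read fluorescence at 590 nm.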
CRE Fsk mod: modulators of forskolin-stimulated CRE signaling in CHO cells; CHO CRE-bla reporter (cAMP response element driving beta-lactamase), forskolin EC10, beta-lactamase ratio; Potency, µM (series often up to 38.2 µM), for the others: top-dose activity change, negative = inhibition, usual class: activators; hit rate 2.5% among 71,000; AID 662; active means well fitted activation curve with a large enough effect in the signal ratio, with a control signal flat, not every such curve was filed as active; inconclusive means small, poorly fitted or top-dose-only effect, or effect the other way, or a change in a side signal; the % refers to the signal ratio; further: % of control where 0% means no effect
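Titrated compounds plus EC10 NKH 477 on CHO CRE-bla cells, 3 h, 37 °C. CCF4, 2 h RT. Ratio 460/530 nm → AC50.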
ERK AVP inh: inhibitors of vasopressin-stimulated ERK signaling pathway; HEK293-V1b, vasopressin-stimulated pERK AlphaScreen; Potency, µM (titrated, usually from 57.5 µM), for the others: top-dose activity, negative = inhibition, actives largely listed as inhibitors; hit rate 0.99% among 72,000; AID 995; further: on the % scale 0 is the no-effect control and ±100 the full control effect; nearly all actives have a fitted effect of over 55% in size
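V1b-HEK293 cells; cpd 30 min 37C; 25 nM vasopressin 5 min; lyse 10 min; AlphaScreen beads 5 hr RT. Normalized to DMSO basal and 25 nM vasopressin; AC50 by Hill fit.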
Tau filament bind: binders of human tau filaments; P10636; recombinant tau filaments, thioflavin S fluorescence, 15 h; filaments grown with octadecylsulfate alongside compound; Potency, µM (titrated, usually from 57.1 µM), inactives show at the top dose activity change, negative = inhibition; hit rate 2% among 71,000; AID 596;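 further: on the % scale 0 is the no-effect control and ±100 the full control effect; actives lower thioflavin S fluorescence by blocking filaments or displacing dye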
Target sequence (P10636 whole entry, looked up): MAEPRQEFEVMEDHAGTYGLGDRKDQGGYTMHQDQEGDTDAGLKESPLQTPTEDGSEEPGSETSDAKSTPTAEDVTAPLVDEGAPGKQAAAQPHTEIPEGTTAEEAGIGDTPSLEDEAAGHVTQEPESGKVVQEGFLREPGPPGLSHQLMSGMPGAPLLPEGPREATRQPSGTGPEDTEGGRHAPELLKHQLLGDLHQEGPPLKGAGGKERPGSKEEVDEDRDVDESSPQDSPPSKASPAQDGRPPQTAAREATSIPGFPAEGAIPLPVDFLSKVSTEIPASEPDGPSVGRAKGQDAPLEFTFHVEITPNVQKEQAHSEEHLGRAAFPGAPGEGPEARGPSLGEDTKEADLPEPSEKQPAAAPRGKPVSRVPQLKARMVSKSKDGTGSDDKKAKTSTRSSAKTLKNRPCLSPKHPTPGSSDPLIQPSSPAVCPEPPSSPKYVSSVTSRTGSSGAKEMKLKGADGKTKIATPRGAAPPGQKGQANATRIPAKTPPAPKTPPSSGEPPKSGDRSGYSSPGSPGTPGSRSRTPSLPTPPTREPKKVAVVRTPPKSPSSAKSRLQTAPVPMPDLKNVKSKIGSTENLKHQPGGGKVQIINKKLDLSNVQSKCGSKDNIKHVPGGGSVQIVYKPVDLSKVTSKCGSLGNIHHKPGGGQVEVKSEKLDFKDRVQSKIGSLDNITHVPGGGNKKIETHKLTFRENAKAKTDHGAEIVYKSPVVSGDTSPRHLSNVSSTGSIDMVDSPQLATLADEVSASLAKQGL
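ThS-based fibril read: tau 1 uM final, inducer ODS 30 uM final, 37 C for 15 h, ex 450/em 510 nm.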
TSHR agonist: agonists of human thyroid stimulating hormone receptor. P16473. HEK293-CNG-TSHR cells (CNG channel as cAMP sensor), membrane potential dye, cAMP. Potency, µM (highest dose often 57.1 µM), inactives show at the top dose activation, actives largely listed as activators. hit rate 0.48% among 73,000. AID 926; active means well fitted activation curve with a large enough effect in the main read-out, with a control signal flat, not every such curve was filed as active; inconclusive means small, poorly fitted or top-dose-only effect, or a change in a side signal; inactive means no such curve, though single readings can be large or run the other way; % of control where 0% means no effect;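 further: the control signal comes from parental cells without the receptor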
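HEK 293 cells stably expressing TSHR and a cAMP-gated CNG channel; parental CNG-only cells as counterscreen. Cells preloaded 60 min with membrane potential dye plus 100 uM RO 20-1724, then compound 30 min; fluorescence read at 590 nm.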
* marks the source's active call; other numbers are inactive results; i = inactive; ? = inconclusive; . = no result given; [ ] = another dose, or the depositor's remark. Only some compounds are listed: those with a hit (about 7.4% of all), similar ones and a draw of the others. Unless noted, the call rests on the fitted dose curve; in most records, active means well fitted curve in the direction sought with a large enough effect; inconclusive means small, poorly fitted or top-dose-only effect, or another doubt; inactive means no such curve, though single readings can be large; an effect the other way counts as inactive or inconclusive. Potency means the concentration at half of the fitted maximal effect.

SMILES | HEK293 cAMP cs | CRE Fsk mod | ERK AVP inh | Tau filament bind | TSHR agonist
Cc1c(S(=O)(=O)Nc2ccc3c(c2)OCCO3)c(=O)n(C)c(=O)n1C | 2% | -4% | . | 10% | -4%[11.4 µM]
O=C(N1CCN(c2ccccn2)CC1)N1c2ccccc2Sc2ccccc21 | 24% | 10µM* | -17% | -7% | .
Fc1cccc(Cl)c1/C=N\N=C1c2ccccc2-c2ccccc21 | 10%[11.4 µM] | -11%[7.6 µM] | -20%[11.5 µM] | 4µM* | 5%[11.4 µM]
CCCCCn1c(=NC(=O)c2ccco2)c(C(=O)OCC)cc2c(=O)n3ccccc3nc21 | -31% | 10µM* | -14% | 5µM* | ?
N=C(N)c1ccc(/C=C\c2ccc(C(=N)N)cc2)cc1 | 4%[11.4 µM] | -5%[7.6 µM] | -6%[11.5 µM] | 13%[11.4 µM] | 2%[11.4 µM]
N#CC(C(=O)OCc1ccccc1)c1nc2ccccc2nc1N1CCOCC1 (configuration not stated) | ? | ? | 5% | 2µM* | ?
O=P(O)(CCP(=O)(O)c1ccccc1)c1ccccc1 | -3%[11.4 µM] | -1%[7.6 µM] | 22%[11.5 µM] | 4%[11.4 µM] | 7%[11.4 µM]
C=CCn1c(SCc2nc3ccccc3c(=O)[nH]2)nnc1-c1cc2cc(Cl)ccc2o1 | 32µM* | 10% | -20% | 160% | ?
COc1ccc2c(c1)Cc1cc(N=[N+]([O-])c3ccc4c(c3)Cc3cc(OC)ccc3-4)ccc1-2 | 4%[11.4 µM] | 3%[7.6 µM] | 2%[11.5 µM] | 3.2µM* | -2%[11.4 µM]
OC(Cc1ccccc1)(Cc1ccccc1)c1ccccc1 | 7%[11.4 µM] | -11%[7.6 µM] | 23%[11.5 µM] | 11%[11.4 µM] | 9%[11.4 µM]
CCn1c2ccccc2c2nnc(SCC(=O)NCc3cccs3)nc21 | 11% | 10µM* | 11% | -13% | 4%
Cc1cc(C#N)c(C)n1-c1cc(C(F)(F)F)ccc1N1CCOCC1 | 13µM* | 8% | 18% | -10% | ?
CN(C)c1ccc(-c2nc(N3CCNCC3)c3ccccc3n2)cc1 | -78% | ? | -7% | 3.2µM* | ?
CN1CCN(c2ccnc(-c3ccc(N(C)C)cc3)n2)CC1 | -17% | ? | -12% | 16% | 0%
C=C[C@@](C)(O)CC[C@H]1[C@]2(C)CCCC(C)(C)[C@H]2CC[C@]1(C)O | -7% | ? | . | ? | .
CCCCCNCCCCC | ? | -2% | 10% | 1% | ?
CCN(CC)c1nc(N)c2c(N)n(-c3ccccc3C)c(=S)c(C#N)c2c1C#N | 5% | ? | -14% | -1% | 0%
CCCc1cc(C(=O)N(C2CCCCC2)C2CCCCC2)no1 | 25% | -22% | 19% | -25% | 20µM*
CCCCCn1c(CN2CCN(c3cccc(Cl)c3)CC2)nc2c1c(=O)[nH]c(=O)n2C | ? | 13µM* | -5% | 39% | ?
COc1ccccc1CNc1ncnc2ccc(-c3ccoc3)cc12 | 20µM* | -20% | ? | 53% | ?
Cc1ccc(S(=O)(=O)N2CCN(S(=O)(=O)N(C)C)CC2)cc1 | 1% | ? | -4% | 9% | 3%
Cc1ccc(S(=O)(=O)NC(=O)Nc2ncn[nH]2)cc1 | 7%[11.4 µM] | 0%[7.6 µM] | -5%[11.5 µM] | -2%[11.4 µM] | -1%[11.4 µM]
Cc1ccc(-c2nnc(SCc3ccccc3F)o2)cc1 | ? | 10% | 140% | 11% | ?
O=C(CCN1CCCCC1)c1csc2ccccc12 | -2%[11.4 µM] | -15%[7.6 µM] | -12%[11.5 µM] | 7%[11.4 µM] | 4%[11.4 µM]
Cc1cccc(NC(=O)c2sc3nc(-c4ccccc4)cn3c2C)n1 | 25µM* | ? | -2% | 93% | ?
SMILES | HEK293 cAMP cs | CRE Fsk mod | ERK AVP inh | Tau filament bind | TSHR agonist
O=C(c1ccc(-c2ccccc2)cc1)N1CCN(c2ncccn2)CC1 | 25µM* | ? | 4% | 5% | ?
O=C(N/N=C1/C[C@@H](O)[C@@H](O)[C@@H]2[C@@H]3C(=O)N(Cc4ccccc4)C(=O)[C@H]3CC[C@@H]12)OCc1ccccc1 | -6%[11.4 µM] | . | 0%[11.5 µM] | . | -2%[11.4 µM]
Clc1ccccc1C(Nc1cnccn1)Nc1cnccn1 | 1%[11.4 µM] | 1%[7.6 µM] | 14%[11.5 µM] | -1%[11.4 µM] | -2%[11.4 µM]
O=C(O)Cc1cccnc1 | 1%[11.4 µM] | -6%[7.6 µM] | -10%[11.5 µM] | 3%[11.4 µM] | -3%[11.4 µM]
Oc1c(/C=N/c2ncn[nH]2)ccc2ccccc12 | 6% | -14% | -4% | 13µM* | 1%
CCn1c(C(=O)N2CCC(C(=O)NCc3cccs3)CC2)cc2sccc21 | ? | -16% | -10% | 3% | ?
Cc1nnc(OCc2nc3ccccc3n2C)c2ccccc12 | -20% | 2.5µM* | -16% | 16% | -5%
O[C@@H](c1cc(-c2ccccc2)nc2c1ccc1ccccc12)[C@@H]1CCCCN1 | -2%[11.4 µM] | -17%[7.6 µM] | 4%[11.5 µM] | -11%[11.4 µM] | 10%[11.4 µM]
Cn1c(=O)c2c(SCc3cccnc3)nc(C3CC3)nc2n(C)c1=O | 7% | 3.2µM* | . | 50% | 12%
COc1ccc(COC(=O)N/N=C2/C[C@@H](O)[C@@H](O)[C@@H]3[C@@H]4C(=O)N(Cc5ccc6c(c5)OCO6)C(=O)[C@H]4CC[C@H]23)cc1 | 4%[11.4 µM] | . | 9%[11.5 µM] | . | 0%[11.4 µM]
NC[C@@H](O)CSCc1ccc(Cl)cc1 | 1%[11.4 µM] | 7%[7.6 µM] | 8%[11.5 µM] | 5%[11.4 µM] | -2%[11.4 µM]
COc1ccc(-n2nc(C(=O)Nc3ccc4c(c3)OCO4)c3c4ccccc4n(C)c3c2=O)cc1 | 16µM* | 2% | -14% | 12% | ?
CCOC(=O)CCC(NC(=O)c1ccc(NCN2C(=O)c3ccccc3C2=O)cc1)C(=O)OCC (configuration not stated) | 0.79µM* | -1% | 20% | -10% | ?
COc1ccc(Nc2nc(-c3sc(N)nc3C)cs2)cc1 | ? | -10% | -4% | 13µM* | ?
CCOC(=O)c1ccc(Oc2nc(SC)nc(N(C)C)n2)cc1 | 3.2µM* | ? | 71% | 8%[11.4 µM] | ?
